Measured values as given in the supplement of paper PMC10849652.
About 8,800 targets were measured; listed, in parts, are those with a hit and a random draw of the rest. About 0.5% of all pairs of compound and target were hits.

compound: NCC(=O)Nc1ccc(-n2nc(C(F)(F)F)cc2-c2ccc3c(ccc4ccccc43)c2)cc1; assay: log2 fold change, soluble protein after heating vs DMSO (PISA); higher = thermal stabilisation; K562 lysate, 10 uM; active = over 0.2 and 3.5 SD of the protein, either way, in both replicates (recomputed)
How it was run: (§1)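 Thermal stability, expressed as log-two fold change relative to solvent controls, is given from duplicates. Crude K562 extract in PBS pH 7.4 with 1 mM MgCl2, at 1 mg/mL protein, was treated with 10 μM compound for 30 min and heated in aliquots for 3 min across 48°C-58°C. After pooling, adjustment to 0.5% NP-40 at 4°C and centrifugation at 21,000xg for 90 min, supernatant protein was measured by TMTpro 16plex LC-MS/MS with channel sums equalised.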

Chain of UniProt Q9UHX1 (Q9UHX1 whole entry, looked up): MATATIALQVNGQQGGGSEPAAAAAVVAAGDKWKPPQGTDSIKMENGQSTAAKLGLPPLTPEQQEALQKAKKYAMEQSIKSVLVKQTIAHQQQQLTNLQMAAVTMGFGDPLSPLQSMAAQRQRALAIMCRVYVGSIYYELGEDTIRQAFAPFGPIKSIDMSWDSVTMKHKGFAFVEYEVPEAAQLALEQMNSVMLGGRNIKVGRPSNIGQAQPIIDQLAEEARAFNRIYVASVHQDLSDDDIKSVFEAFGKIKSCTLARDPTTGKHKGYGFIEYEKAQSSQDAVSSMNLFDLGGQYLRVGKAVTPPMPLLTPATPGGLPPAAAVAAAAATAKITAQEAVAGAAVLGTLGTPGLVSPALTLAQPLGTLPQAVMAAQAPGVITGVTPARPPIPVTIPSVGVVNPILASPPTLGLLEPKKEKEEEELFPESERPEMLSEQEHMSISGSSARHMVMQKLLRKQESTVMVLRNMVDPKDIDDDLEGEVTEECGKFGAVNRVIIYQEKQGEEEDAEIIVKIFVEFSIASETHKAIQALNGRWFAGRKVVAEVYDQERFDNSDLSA
Chain of UniProt O00264 (O00264 whole entry, looked up): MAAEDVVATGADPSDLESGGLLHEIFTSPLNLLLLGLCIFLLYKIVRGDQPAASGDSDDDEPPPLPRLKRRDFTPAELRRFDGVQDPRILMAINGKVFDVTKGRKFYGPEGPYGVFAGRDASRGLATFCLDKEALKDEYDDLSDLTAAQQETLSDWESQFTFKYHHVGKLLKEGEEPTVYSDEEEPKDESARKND
Chain of UniProt Q14671 (Q14671 whole entry, looked up): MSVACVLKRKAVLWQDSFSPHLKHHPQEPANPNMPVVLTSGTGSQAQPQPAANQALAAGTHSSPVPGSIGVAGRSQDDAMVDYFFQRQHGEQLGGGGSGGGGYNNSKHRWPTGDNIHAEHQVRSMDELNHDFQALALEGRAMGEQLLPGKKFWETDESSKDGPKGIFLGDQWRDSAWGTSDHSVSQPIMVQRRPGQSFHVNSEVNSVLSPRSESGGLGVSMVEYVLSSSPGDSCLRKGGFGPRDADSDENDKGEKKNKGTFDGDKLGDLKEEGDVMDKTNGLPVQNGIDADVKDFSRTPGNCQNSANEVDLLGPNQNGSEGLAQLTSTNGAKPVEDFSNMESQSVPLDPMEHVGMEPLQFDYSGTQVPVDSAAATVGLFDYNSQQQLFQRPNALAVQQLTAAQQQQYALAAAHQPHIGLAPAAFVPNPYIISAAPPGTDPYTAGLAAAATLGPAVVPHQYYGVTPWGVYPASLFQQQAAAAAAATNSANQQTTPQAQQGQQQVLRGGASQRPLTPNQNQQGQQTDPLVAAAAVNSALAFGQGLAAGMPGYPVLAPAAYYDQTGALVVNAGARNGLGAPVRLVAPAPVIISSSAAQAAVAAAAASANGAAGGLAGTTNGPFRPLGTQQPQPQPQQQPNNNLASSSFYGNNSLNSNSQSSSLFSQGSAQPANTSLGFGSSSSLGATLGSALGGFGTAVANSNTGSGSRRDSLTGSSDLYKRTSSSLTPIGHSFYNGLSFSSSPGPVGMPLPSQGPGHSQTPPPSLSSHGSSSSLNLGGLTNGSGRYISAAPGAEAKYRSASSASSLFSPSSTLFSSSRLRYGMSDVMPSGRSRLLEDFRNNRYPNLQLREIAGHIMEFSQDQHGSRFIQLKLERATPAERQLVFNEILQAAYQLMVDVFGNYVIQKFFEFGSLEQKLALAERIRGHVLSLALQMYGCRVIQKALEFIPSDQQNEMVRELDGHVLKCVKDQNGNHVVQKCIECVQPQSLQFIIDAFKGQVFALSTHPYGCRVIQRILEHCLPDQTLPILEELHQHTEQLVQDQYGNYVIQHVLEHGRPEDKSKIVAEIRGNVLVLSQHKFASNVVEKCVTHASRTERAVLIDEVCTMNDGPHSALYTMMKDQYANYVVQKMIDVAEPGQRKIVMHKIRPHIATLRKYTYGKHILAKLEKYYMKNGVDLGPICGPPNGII
Chain of UniProt Q8TCD6 (Q8TCD6 whole entry, looked up): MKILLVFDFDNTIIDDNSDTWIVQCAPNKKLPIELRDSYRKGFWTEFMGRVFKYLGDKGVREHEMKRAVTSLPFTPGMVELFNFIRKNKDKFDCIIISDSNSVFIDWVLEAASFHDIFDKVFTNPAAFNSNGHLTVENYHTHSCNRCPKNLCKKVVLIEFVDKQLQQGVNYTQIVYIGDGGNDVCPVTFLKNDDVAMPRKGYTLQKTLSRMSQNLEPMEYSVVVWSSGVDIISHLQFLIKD
Chain of UniProt Q86UU1 (Q86UU1 whole entry, looked up): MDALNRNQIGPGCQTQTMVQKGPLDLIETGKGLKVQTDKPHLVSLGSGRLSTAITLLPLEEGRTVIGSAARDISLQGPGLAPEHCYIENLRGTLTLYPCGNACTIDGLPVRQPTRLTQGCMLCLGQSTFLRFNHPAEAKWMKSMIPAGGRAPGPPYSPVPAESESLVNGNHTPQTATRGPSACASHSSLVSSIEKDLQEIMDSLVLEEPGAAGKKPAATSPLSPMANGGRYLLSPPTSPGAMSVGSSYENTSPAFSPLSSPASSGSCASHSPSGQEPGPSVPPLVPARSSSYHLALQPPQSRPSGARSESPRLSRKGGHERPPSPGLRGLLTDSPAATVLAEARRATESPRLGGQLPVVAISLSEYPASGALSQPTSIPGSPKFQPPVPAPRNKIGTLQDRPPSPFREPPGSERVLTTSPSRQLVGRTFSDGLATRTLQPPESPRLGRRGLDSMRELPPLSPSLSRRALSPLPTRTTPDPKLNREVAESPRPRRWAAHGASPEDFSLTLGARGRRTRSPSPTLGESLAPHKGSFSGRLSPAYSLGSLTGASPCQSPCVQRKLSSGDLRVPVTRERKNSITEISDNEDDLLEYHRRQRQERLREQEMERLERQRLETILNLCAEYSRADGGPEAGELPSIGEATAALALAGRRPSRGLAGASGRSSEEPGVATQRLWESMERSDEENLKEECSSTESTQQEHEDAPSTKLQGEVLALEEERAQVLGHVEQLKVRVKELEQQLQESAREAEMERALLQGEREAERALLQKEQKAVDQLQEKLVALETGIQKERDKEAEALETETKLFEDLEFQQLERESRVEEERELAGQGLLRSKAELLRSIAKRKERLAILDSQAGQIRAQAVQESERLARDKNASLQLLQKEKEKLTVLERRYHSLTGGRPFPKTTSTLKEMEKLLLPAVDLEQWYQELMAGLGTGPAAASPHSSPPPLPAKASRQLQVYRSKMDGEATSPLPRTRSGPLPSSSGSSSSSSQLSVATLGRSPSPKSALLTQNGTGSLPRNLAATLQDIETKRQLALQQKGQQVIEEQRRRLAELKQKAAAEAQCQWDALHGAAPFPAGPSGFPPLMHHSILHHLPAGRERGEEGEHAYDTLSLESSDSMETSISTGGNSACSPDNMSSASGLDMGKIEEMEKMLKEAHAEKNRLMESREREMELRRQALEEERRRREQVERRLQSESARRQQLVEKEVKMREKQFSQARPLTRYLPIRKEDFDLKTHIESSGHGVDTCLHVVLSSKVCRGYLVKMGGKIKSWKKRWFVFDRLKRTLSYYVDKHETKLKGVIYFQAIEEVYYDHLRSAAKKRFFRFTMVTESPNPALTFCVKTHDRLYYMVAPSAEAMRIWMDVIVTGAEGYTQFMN
Chain of UniProt Q96LW4 (Q96LW4 whole entry, looked up): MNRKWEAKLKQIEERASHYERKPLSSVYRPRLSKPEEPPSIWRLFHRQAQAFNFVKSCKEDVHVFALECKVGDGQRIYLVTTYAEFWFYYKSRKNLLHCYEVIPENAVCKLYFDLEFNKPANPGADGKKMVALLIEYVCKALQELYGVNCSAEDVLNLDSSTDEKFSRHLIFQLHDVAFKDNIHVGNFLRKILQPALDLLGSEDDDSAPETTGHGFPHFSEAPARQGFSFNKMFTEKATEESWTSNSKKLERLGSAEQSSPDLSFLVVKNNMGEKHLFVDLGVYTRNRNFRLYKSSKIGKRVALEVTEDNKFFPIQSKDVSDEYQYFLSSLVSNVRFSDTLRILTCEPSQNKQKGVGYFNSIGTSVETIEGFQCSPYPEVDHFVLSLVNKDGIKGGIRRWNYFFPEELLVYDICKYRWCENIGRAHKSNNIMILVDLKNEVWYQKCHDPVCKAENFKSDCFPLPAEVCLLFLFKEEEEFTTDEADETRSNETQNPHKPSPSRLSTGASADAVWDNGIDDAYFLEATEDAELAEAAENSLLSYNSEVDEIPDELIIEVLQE
Chain of UniProt Q16378 (Q16378 whole entry, looked up): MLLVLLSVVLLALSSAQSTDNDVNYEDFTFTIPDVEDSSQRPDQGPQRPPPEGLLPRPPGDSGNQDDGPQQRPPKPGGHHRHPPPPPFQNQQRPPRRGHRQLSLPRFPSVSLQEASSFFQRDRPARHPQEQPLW
Chain of UniProt P35236 (P35236 whole entry, looked up): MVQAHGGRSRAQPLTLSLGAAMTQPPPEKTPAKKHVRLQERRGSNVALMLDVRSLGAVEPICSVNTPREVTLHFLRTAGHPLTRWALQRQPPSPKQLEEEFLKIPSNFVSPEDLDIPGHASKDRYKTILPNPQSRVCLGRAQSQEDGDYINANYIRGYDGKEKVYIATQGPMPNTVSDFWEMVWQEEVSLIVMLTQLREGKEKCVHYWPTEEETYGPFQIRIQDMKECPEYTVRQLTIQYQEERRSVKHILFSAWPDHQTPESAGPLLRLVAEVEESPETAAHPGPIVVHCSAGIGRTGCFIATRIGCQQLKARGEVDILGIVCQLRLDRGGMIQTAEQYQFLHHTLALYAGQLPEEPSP
Chain of UniProt Q15366 (Q15366 whole entry, looked up): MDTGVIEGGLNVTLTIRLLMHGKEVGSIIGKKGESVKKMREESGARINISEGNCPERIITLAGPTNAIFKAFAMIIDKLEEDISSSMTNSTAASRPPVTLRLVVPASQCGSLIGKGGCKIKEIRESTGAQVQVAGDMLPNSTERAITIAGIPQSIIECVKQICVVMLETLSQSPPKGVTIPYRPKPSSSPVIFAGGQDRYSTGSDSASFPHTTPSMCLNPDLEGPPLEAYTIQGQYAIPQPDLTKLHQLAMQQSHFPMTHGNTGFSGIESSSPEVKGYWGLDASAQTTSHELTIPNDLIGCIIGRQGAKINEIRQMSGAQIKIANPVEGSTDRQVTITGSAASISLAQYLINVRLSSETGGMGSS

Target	log2 fold change
PGRMC1 (UniProt O00264)	-0.018 (inactive)
PRR4 (UniProt Q16378)	0.009 (inactive)
PHLDB1 (UniProt Q86UU1)	0.022 (inactive)
PUF60 (UniProt Q9UHX1)	-0.007 (inactive)
PHC1 (UniProt P78364)	0.042 (inactive)
PHOSPHO2 (UniProt Q8TCD6)	-0.051 (inactive)
PCBP2 isoform 8 (UniProt Q15366)	-0.06 (inactive)
PRIMPOL (UniProt Q96LW4)	-0.03 (inactive)
POLR2G (UniProt P62487)	0.001 (inactive)
PPP2R3C (UniProt Q969Q6)	-0.019 (inactive)
PTPN7 isoform 3 (UniProt P35236)	0.031 (inactive)
PITRM1 isoform 2 (UniProt Q5JRX3)	0.003 (inactive)
PHF14 (UniProt O94880)	-0.062 (inactive)
PPP3CA isoform 2 (UniProt Q08209)	0.006 (inactive)
PRKDC (UniProt P78527)	-0.089 (inactive)
PTGS1 isoform 6 (UniProt P23219)	-0.013 (inactive)
PGGT1B (UniProt P53609)	-0.038 (inactive)
PPP1R14C (UniProt Q8TAE6)	-0.061 (inactive)
PCBP2 (UniProt F8W0G4)	0.083 (inactive)
PNPLA4 (UniProt P41247)	-0.012 (inactive)
PFN3 (UniProt P60673)	0.158 (inactive)
PUM1 isoform 3 (UniProt Q14671)	0.027 (inactive)

compound: O=C(CCCCCCC(=O)Nc1ccccc1)NO [vorinostat]; assay: as above
How it was run: as §1

Target	log2 fold change
PGRMC1 (UniProt O00264)	0.113 (inactive)
PRR4 (UniProt Q16378)	0.229 (inactive)
PHLDB1 (UniProt Q86UU1)	-0.357 (active)
PUF60 (UniProt Q9UHX1)	0.15 (inactive)
PCBP2 (UniProt F8VRH0)	-0.982 (active)
PHOSPHO2 (UniProt Q8TCD6)	0.181 (inactive)
PCBP2 isoform 8 (UniProt Q15366)	-0.489 (active)
PRIMPOL (UniProt Q96LW4)	-0.337 (active)
POLR2G (UniProt P62487)	0.116 (inactive)
PPP2R3C (UniProt Q969Q6)	-0.362 (inactive)
POM121C (UniProt A8CG34)	0.077 (inactive)
PTPN7 isoform 3 (UniProt P35236)	-0.491 (active)
PITRM1 isoform 2 (UniProt Q5JRX3)	0.111 (inactive)
PICALM (UniProt H0YCY1)	0.202 (inactive)
NA (UniProt Q4G0T1)	-0.027 (inactive)
PPP3CA isoform 2 (UniProt Q08209)	0.042 (inactive)
PRKDC (UniProt P78527)	-0.426 (active)
PPME1 (UniProt Q9Y570)	-0.673 (active)
PIP5K1A (UniProt Q99755)	-0.014 (inactive)
PTGS1 isoform 6 (UniProt P23219)	0.05 (inactive)
PGGT1B (UniProt P53609)	0.08 (inactive)
PRADC1 (UniProt Q9BSG0)	0.07 (inactive)
PCBP2 (UniProt F8W0G4)	-0.058 (inactive)
PPP1R11 (UniProt O60927)	-0.31 (active)
PLXND1 (UniProt Q9Y4D7)	-0.132 (inactive)
PYGO2 (UniProt Q9BRQ0)	0.151 (inactive)
PUM1 isoform 3 (UniProt Q14671)	-0.192 (inactive)
PTK2 isoform 2 (UniProt Q05397)	-0.056 (inactive)

compound: O=C(O)c1ccc2c(c1)nc(Nc1cccc(Cl)c1)c1ccncc12 [silmitasertib]; assay: as above
How it was run: as §1

Target	log2 fold change
PGRMC1 (UniProt O00264)	0.017 (inactive)
PRR4 (UniProt Q16378)	-0.176 (inactive)
PHLDB1 (UniProt Q86UU1)	0.012 (inactive)
PUF60 (UniProt Q9UHX1)	-0.029 (inactive)
PCBP2 (UniProt F8VRH0)	-0.441 (inactive)
PHOSPHO2 (UniProt Q8TCD6)	-0.002 (inactive)
PCBP2 isoform 8 (UniProt Q15366)	-0.037 (inactive)
PRIMPOL (UniProt Q96LW4)	0.034 (inactive)
POLR2G (UniProt P62487)	-0.043 (inactive)
PPP2R3C (UniProt Q969Q6)	0.086 (inactive)
POM121C (UniProt A8CG34)	-0.196 (inactive)
PTPN7 isoform 3 (UniProt P35236)	0.01 (inactive)
PITRM1 isoform 2 (UniProt Q5JRX3)	0.006 (inactive)
PICALM (UniProt H0YCY1)	-0.07 (inactive)
NA (UniProt Q4G0T1)	0.092 (inactive)
PPP3CA isoform 2 (UniProt Q08209)	0.014 (inactive)
PRKDC (UniProt P78527)	0.762 (active)
PPME1 (UniProt Q9Y570)	0.185 (inactive)
PIP5K1A (UniProt Q99755)	-0.033 (inactive)
PTGS1 isoform 6 (UniProt P23219)	-0.033 (inactive)
PGGT1B (UniProt P53609)	0.109 (inactive)
PRADC1 (UniProt Q9BSG0)	-0.041 (inactive)
PCBP2 (UniProt F8W0G4)	0.025 (inactive)
PPP1R11 (UniProt O60927)	0.034 (inactive)
PLXND1 (UniProt Q9Y4D7)	0.174 (inactive)
PYGO2 (UniProt Q9BRQ0)	-0.067 (inactive)
PUM1 isoform 3 (UniProt Q14671)	0 (inactive)
PTK2 isoform 2 (UniProt Q05397)	0.046 (inactive)
